This is part of a sample that, as a whole, favours compounds with a hit. Of some 83,000 tested, about 20% had one in any assay.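 Treatment: one concentration, 48 hours, 96-well format. Scoring: percent growth, with anything below 10 considered active.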 A number with no mark means an inactive call. The source made the active and inactive calls.

These results are taken from PubChem BioAssay (NCI).

The assay relates to NCI-H522 lung. Description: NCI-60 one-dose screen, 48 h (100 = growth as untreated, 0 = no growth, -100 = all killed). The settings on record: 10 µM unless noted. The procedure: Growth inhibition of the NCI-H522 human Non-Small Cell Lung tumor cell line is measured as a screen for anti-cancer activity. Cells are grown in 96 well plates and exposed to the test compound for 48 hours. Compounds are tested at a single concentration, which is 10^-5 M for most compounds. The reported endpoint is percent growth (GI% or GIPRCNT), where numbers from 0 - 100% represent growth inhibition, and numbers from -100% - 0 represent cell death. For example, a value of 40 represents 60% growth inhibition. A value of 0 means no net growth occurred over the course of the experiment. A value of -40 indicates 40% of cells at the beginning of the experiment died by the end of the experiment. A value of -100 means all cells are dead at the end of the experiment.
NCI-60 Human Tumor Cell Lines Screen was performed using the standard one-dose NCI protocol, which is described in more detail at https://dtp.cancer.gov/discovery_development/nci-60/default.htm.
Compounds with GIPRCNT values below 10 were considered active. Activity score was based on GIPRCNT using the following formula: […]
Score is 0 for GIPRCNT values of 100 or above, 50 for GIPRCNT values of 0, and 100 for GIPRCNT values of -100.
Regarding `O=C(CCCCCCN1CC(=O)N2[C@@H](c3ccc(Cl)c(F)c3)c3[nH]c4ccccc4c3C[C@H]2C1=O)NO`, the growth was 71.7%. Regarding `C#CCOc1ccc(C(Nc2ccc(Cl)cc2)c2nnnn2C2CCCCC2)cc1` (stereo not given), the growth is 81%. The result for `O=C1C[C@@H](c2ccccc2)Oc2c(Cc3ccccc3O)c(O)c(Cc3cc(Cc4cc(Cc5ccccc5O)ccc4O)ccc3O)c(O)c21` reads 107%; that for `O=[N+]([O-])c1ccc(-c2nnc(SCc3ccc(O)c4ncccc34)o2)cc1`, 17.2%.

In the case of `CCOC(=O)c1c(NC(=O)c2cccc(C(F)(F)F)c2)sc2c(CN3CCN(C)CC3)c(O)ccc12`, the growth was -14.4% (active). The result for `Nc1cc(F)ccc1NC(=O)c1ccc(NC(=O)C/C=C/c2cccnc2)cn1` reads -4.98% (active); that for `Cc1ccc(Nc2ncnc3c2c(C)nn3-c2ccc([N+](=O)[O-])cc2)cc1`, 74.8%. `Oc1ccc(-c2nnc(SCc3ccc(O)c4ncccc34)n2-c2ccccc2)cc1`: the growth was -4.72% (active). Take `O=C(NNc1nc2cc(F)cc(F)c2n2cccc12)c1ncccn1`: the growth was -2.87% (active). For `CS(=O)c1nccc(-c2c(-c3ccc(F)c(OCCc4ccc(F)cc4)c3)nc3sccn23)n1` (stereo not given) the value was -61.7% (active). For `COc1ccccc1N1CCN(C2=NN=C(c3cccc(Cl)c3)c3ccccc3C2)CC1`, the growth is -27.1% (active). In the case of `N#Cc1c(NC(=O)c2ccccc2C(F)(F)F)sc2c1CCC(=O)C2`, the growth is -4.76% (active). Consider `Oc1ccccc1/C=N/Nc1nc(N/N=C/c2ccccc2O)nc(N2CCOCC2)n1`, for which the growth is 60.9%. As for `CCCC(=O)NC(c1cccnc1)c1cc(Cl)c2cccnc2c1O` (stereo not given), the growth is 16.8%.

Consider `CCCCCCNC(=O)Oc1ccc(/C(=C(/C)c2ccccc2)c2ccc(OCCN(C)C)cc2)cc1`, for which the growth was 68.8%. Turning to `COc1cc(NC2=C(Cl)C(=O)c3nc(C)ccc3C2=O)cc(OC)c1`, the growth was -80.6% (active). In the case of `O=C(NCCNc1cc(-c2cn(-c3ccccc3)nc2-c2cccc(O)c2)ccn1)Nc1ccc(Cl)c(C(F)(F)F)c1`, the growth was 72.5%. `COc1ccc(/C=C/C(=O)c2nnn(-c3ccc(Br)cc3)c2C)cc1OC`: the growth is 67.7%. For `CCN(CC)CCN1C(=O)c2c(c3c4cccnc4[nH]c3c3ccc4ccccc4c23)C1=O` the value was 65.4%; for `C=C1C(=O)O[C@@H]2C[C@@H](C)/C=C\C(=O)[C@](C)(OC(C)=O)C[C@H](OC(=O)/C(C)=C\C)[C@@H]12`, -82.4% (active). With `CC1OC(O[C@@H]2C(O)C(CO)OC(O[C@H]3COC(O[C@H]4CC[C@]5(C)[C@H]6CC[C@]78OC[C@@]9(CC[C@](C)(C=O)C[C@H]97)[C@H](O)C[C@@]8(C)[C@]6(C)CC[C@H]5C4(C)C)[C@@H](OC4OC(CO)[C@@H](O)[C@@H](O)[C@@H]4O)[C@@H]3O)[C@H]2OC2OC[C@@H](O)[C@@H](O)[C@@H]2O)[C@@H](O)[C@@H](O)[C@H]1O` (stereo not given in full), the growth was -55.4% (active).

With `CC1CCc2c(sc3nc(SCC(=O)N/N=C/c4ccc(Cl)cc4)n(-c4ccccc4)c(=O)c23)C1` (stereo not given), the growth is 93.6%. The result for `O=C(CN1C(=O)CSC1=O)Nc1ccc(C(=O)/C=C/c2cc3ccccc3nc2Cl)cc1` reads 66.9%. The result for `C=CCn1c(SCC(=O)Nc2cccc(C(=O)/C=C/c3ccc(C)cc3)c2)nc2ccccc2c1=O` reads 83.8%.

As to `C=C(C)C(=O)O[C@H]1C[C@@]2(C)OC(=CC2=O)/C(C)=C\[C@H]2OC(=O)C(=C)[C@H]12`, the growth was -72% (active).

Turning to `O=C(CSc1nnc(-c2cccs2)n1-c1ccccc1)Nc1ccc(F)cc1`, the growth was 82.4%.

On to `Oc1ccc(CSc2nnc(-c3ccc(Br)cc3)o2)c2cccnc12`, for which the growth is 29.4%. The result for `COc1cc(O)c2c(c1)/C=C/C[C@H](O)[C@H](O)C(=O)/C=C\C[C@H](C)OC2=O` reads -61.3% (active); that for `C=CCn1c(SCC(=O)Nc2cccc(C(=O)/C=C/c3cc(OC)c(OC)c(OC)c3)c2)nc2ccccc2c1=O`, 39.2%; that for `COCCOc1ccc(-c2csc(NC(=O)CN3CCN(CCO)CC3)n2)cc1NS(=O)(=O)c1cccc2c(N(C)C)cccc12`, 24.1%. Consider `Cc1ccc(NC(=O)c2cc(/C=C/C(=O)NO)cc(C(F)(F)F)c2)cc1Nc1nccc(-c2cccnc2)n1`, for which the growth was -73.1% (active). The result for `O=C1c2c(O)cc(O)cc2O[C@@H](c2ccc(O)cc2)[C@@H]1c1c(O)cc(O)c2c(=O)cc(-c3ccc(O)c(O)c3)oc12` reads 97.4%. For the molecule `O=C1[C@@H]2Cc3c([nH]c4ccccc34)[C@H](c3c(Cl)cccc3Cl)N2C(=O)CN1C1CCN(Cc2c(F)cccc2F)CC1`, the growth was 93%. On to `Cc1ccc(-c2cc(-c3cccc4ccccc34)n3c(n2)nc2ccccc23)cc1`, for which the growth is 76.9%.

`O=C(c1cccc(F)c1)n1ccc2cc(NC(=S)Nc3cccnc3)ccc21`: the growth is 87.1%. For `O=c1cc(-c2ccccc2)nc2sc(-c3c[nH]c4ccc(Br)cc34)nn12` the value was 86.2%; for `CCOC(=O)c1nn(-c2ccccc2)c(=O)c2c(N)c(C#N)c(-c3cccs3)cc12`, 83.8%; for `CCNC(=O)Oc1ccc(/C(=C(/C)c2ccc(Cl)cc2)c2ccc(OCCN3CCCC3)cc2)cc1`, 96.8%. Turning to `Cn1c(SC(C(=O)Nc2ccc(F)cc2)c2ccccc2)nc2ccccc2c1=O` (stereo not given), the growth was 93.1%. With `O=c1cc(-c2ccccc2)nc2sc(-c3c[nH]c4ccc(F)cc34)nn12`, the growth is 62.6%.
